# Experimental data reported in PubChem BioAssay.
# System: Noggin (protein binding on small-molecule microarray)
# Test: small molecules binding Noggin protein – biochemical, 635/667 nm fluorescence, primary screen (AID 1095);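 also: score merges 667 nm feature fluorescence with signal to noise over triplicate slides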
# Details: 635 nm fluorescence, higher = more signal
row,Structure (SMILES),composite z-score
1,CCN1C(=O)[C@H]2[C@H]3[C@H](O)[C@H](O)CC(=NO[C@@H](C)c4cc(-c5c(C)cc(C)cc5C)no4)[C@@H]3CC[C@H]2C1=O,0.529
2,O=C(NN=C1C[C@@H](O)[C@@H](O)[C@@H]2[C@@H]3C(=O)N(c4ccc(F)cc4F)C(=O)[C@@H]3CC[C@H]12)OCc1ccccc1,0.128
3,CC#CCOCCC=C1c2ccccc2[C@@H](OC)[C@@H]1C,0.697
4,CC(CCC(=O)OC[C@H]1O[C@H](C#Cc2ccccc2)C=C[C@@H]1Oc1ccc(C)cc1)=NO[C@H](C)c1cn([C@@H]2COC[C@H]2O)nn1,0.375
5,COC(=O)[C@@H]1CC[C@H](C)[C@@H](c2ccc(C)cc2)N1C(=O)c1ccc(C=NOC[C@H]2O[C@H](c3ccccc3)C=C[C@@H]2Oc2ccc(OC)cc2)cc1,-0.0296
6,CC(=O)OC[C@H]1O[C@@H](ON=C2[C@H]3CCn4c(=O)n(-c5ccccc5)c(=O)n4[C@H]3[C@H](O)[C@@H]3O[C@H]23)[C@H](OC(C)=O)[C@@H](OC(C)=O)[C@@H]1OC(C)=O,0.349

# Target: Neurogenic locus notch homolog protein 3 (Homo sapiens) (UniProt Q9UM47)
# Test: small molecules binding NOTCH3 protein – biochemical, 635/667 nm fluorescence, primary screen (AID 1096)
# Details: small-molecule microarray, 635 nm fluorescence, higher = more signal
# Neurogenic locus notch homolog protein 3 (Homo sapiens), sequence (Q9UM47 whole entry, looked up): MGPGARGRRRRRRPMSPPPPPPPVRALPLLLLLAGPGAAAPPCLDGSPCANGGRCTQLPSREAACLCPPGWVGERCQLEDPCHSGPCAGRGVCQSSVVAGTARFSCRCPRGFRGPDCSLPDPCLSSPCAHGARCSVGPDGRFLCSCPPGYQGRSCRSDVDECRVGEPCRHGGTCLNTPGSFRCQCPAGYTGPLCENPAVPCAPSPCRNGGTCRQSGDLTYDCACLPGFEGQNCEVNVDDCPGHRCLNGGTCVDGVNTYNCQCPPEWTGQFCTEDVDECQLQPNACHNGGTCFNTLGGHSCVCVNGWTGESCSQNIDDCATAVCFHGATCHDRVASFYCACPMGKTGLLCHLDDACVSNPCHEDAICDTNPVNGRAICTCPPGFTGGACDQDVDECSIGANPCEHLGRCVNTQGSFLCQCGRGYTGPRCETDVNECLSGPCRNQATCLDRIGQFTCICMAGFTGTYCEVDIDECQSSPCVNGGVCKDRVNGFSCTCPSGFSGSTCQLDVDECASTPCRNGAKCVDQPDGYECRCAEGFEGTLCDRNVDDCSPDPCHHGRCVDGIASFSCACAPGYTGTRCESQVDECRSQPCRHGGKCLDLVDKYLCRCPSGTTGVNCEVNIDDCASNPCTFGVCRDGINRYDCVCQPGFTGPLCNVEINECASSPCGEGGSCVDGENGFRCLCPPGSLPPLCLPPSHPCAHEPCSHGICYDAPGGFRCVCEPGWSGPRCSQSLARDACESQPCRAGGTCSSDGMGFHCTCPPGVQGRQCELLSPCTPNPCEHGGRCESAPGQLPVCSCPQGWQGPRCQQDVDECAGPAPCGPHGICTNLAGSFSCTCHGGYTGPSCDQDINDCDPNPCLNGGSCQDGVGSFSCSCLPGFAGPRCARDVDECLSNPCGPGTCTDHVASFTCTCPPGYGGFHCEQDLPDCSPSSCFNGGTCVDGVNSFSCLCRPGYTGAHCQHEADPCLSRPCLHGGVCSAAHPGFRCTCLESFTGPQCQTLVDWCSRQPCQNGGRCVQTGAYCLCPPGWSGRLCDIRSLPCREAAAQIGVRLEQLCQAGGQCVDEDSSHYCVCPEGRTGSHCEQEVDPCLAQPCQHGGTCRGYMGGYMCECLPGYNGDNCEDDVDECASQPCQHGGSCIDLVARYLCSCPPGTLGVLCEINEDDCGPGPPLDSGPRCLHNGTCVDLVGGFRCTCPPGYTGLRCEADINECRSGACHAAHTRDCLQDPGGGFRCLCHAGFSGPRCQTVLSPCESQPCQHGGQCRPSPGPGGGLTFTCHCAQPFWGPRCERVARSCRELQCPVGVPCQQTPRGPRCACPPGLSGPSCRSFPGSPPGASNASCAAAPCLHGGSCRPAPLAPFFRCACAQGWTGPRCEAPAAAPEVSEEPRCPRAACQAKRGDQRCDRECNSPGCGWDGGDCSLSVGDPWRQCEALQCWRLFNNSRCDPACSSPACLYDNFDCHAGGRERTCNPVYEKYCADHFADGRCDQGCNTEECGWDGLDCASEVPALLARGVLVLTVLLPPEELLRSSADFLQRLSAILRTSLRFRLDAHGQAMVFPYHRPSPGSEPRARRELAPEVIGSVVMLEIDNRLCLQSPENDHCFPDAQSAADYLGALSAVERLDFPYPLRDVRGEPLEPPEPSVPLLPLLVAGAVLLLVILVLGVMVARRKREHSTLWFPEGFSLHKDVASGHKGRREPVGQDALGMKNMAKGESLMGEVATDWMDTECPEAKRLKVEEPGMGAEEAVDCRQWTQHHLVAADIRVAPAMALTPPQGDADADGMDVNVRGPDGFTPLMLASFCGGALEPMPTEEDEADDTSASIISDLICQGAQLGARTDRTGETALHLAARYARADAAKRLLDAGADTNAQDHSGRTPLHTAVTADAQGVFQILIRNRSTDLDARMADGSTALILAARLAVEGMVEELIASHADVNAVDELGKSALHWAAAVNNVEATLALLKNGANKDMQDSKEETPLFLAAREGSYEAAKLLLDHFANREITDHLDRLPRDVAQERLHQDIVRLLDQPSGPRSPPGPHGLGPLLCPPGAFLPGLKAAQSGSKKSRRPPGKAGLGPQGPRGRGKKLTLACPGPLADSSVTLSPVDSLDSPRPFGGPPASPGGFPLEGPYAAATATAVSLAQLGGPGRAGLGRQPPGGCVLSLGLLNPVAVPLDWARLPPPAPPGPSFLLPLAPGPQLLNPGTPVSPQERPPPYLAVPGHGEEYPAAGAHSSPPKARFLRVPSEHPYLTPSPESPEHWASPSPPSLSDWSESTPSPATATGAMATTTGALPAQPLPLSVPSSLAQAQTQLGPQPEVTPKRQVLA
row,Structure (SMILES),composite z-score
1,COc1ccc(COC(=O)NN=C2C[C@@H](O)[C@@H](O)[C@@H]3[C@@H]4C(=O)N(C[C@@H]5CCCO5)C(=O)[C@@H]4CC[C@H]23)cc1,-0.398
2,CCOC(=O)[C@H](Cc1ccccc1)NC(=O)CCC1CC(OC(=O)NCCc2ccc(F)cc2)CC2(CCCC(COC(=O)NCCC(C)C)O2)O1 (some centres not stated),1.07
3,COC(=O)CC=C[C@@H](C)[C@@H](C=NOC[C@@H](O)[C@H]1O[C@@H]2OC(C)(C)O[C@@H]2[C@H]1O)OC,0.845
4,C[C@]12CCC3c4ccc(OCC5CO5)cc4CCC3C1CC[C@@H]2O (some centres not stated),0.162
5,CCOC(=O)CCN1C(=O)[C@H]2[C@H]3[C@H](O)[C@H](O)CC(=NO[C@@H]4O[C@H](CO)[C@@H](O)[C@H](O)[C@H]4O)[C@@H]3CC[C@H]2C1=O,1.09
6,CC(CCN1CCCCc2nc(C)c(C)cc21)=NO[C@H](C)c1cn([C@@H]2COC[C@H]2O)nn1,0.486
7,COc1ccc(COC(=O)NN=C2C[C@@H](O)[C@@H](O)[C@@H]3[C@@H]4C(=O)N(c5cccc(Oc6ccccc6)c5)C(=O)[C@@H]4CC[C@H]23)cc1,0.148
8,CC=CC1=C(CO)[C@H](O)[C@H]2O[C@H]2[C@@H]1O,0.429
9,CC1(C)O[C@H]2OC([C@H](O)CON3C(=O)c4ccccc4C3=O)[C@H](O)[C@H]2O1 (some centres not stated),0.419
10,CCOC(=O)NN=C1C[C@@H](O)[C@@H](O)[C@@H]2[C@@H]3C(=O)N(CC)C(=O)[C@@H]3CC[C@H]12,-0.387
11,CC(=O)OC[C@H]1O[C@@H](ON=C(C)CCC(=O)OC[C@H]2O[C@H](C#Cc3ccccc3)C=C[C@@H]2Oc2ccc(C)cc2)[C@H](OC(C)=O)[C@@H](OC(C)=O)[C@@H]1OC(C)=O,0.936
12,Cc1cc2c(nc1C)CCCCN2CC(O)CN1CCCc2nc(-c3ccc(Br)cc3)ccc21 (configuration not stated),1.11
13,CCOC(=O)CCN1C(=O)[C@H]2[C@H]3[C@H](O)[C@H](O)CC(=NOCC=C(C)CCC=C(C)C)[C@@H]3CC[C@H]2C1=O,0.808
14,CC(=O)OC[C@H]1O[C@@H](ON=C(C)CCN2CCCCc3nc(C)c(C)cc32)[C@H](OC(C)=O)[C@@H](OC(C)=O)[C@@H]1OC(C)=O,0.927
15,CC(=O)OC[C@H]1O[C@H](CCON=C(C)C)C=C[C@@H]1OC(C)=O,0.0158
16,CCCNC(=O)OC[C@H]1O[C@H](CCON=C[C@@H](NS(=O)(=O)c2ccc(C)cc2)[C@H](C)C=CCC(=O)OC)C=C[C@@H]1Oc1ccc(OC)cc1,-0.0703
17,CCCC[C@H]1CN2[C@@H](CC[C@@H](C)[C@@H]2c2ccc(Br)cc2)C(=O)O1,0.728
18,CCC1=NOC(CCC2CC(OC(=O)NCc3cccc4c3OCO4)CC3(CCCC(COC(=O)NCCc4ccc(Cl)cc4)O3)O2)C1 (configuration not stated),-0.165

row,Structure (SMILES),composite z-score
1,COc1ccc(O[C@H]2C=C[C@@H](C#Cc3ccccc3)O[C@@H]2CO)cc1,0.402
2,CC(C)CON=C1[C@H]2CCn3c(=O)n(C)c(=O)n3[C@H]2[C@H](O)[C@@H]2O[C@H]12,0.861
3,COC(=O)[C@@H]1CC[C@H](C)[C@@H](c2ccc(Br)cc2)N1C[C@@H](O)CN=[N+]=[N-],0.0511
4,COC(=O)[C@H](C)NC(=O)CCC1CC(OC(=O)NCCc2ccc(F)cc2)CC2(CCCC(COC(=O)NCc3ccccc3)O2)O1 (some centres not stated),1.1
5,O=C1C[C@H](c2ccccc2)[C@H](c2ccc(Br)cc2)O1,-0.489
6,COc1ccc(O[C@H]2C=C[C@@H](c3ccccc3)O[C@@H]2COC(=O)CCC(C)=NOC[C@@H](O)COCc2ccco2)cc1,-1.74
7,O=C1[C@H]2[C@H]3[C@H](O)[C@H](O)CC(=NOCc4ccccc4)[C@@H]3CC[C@H]2C(=O)N1c1cccc(Oc2ccccc2)c1,0.64
8,O=C1[C@H]2[C@H]3[C@H](O)[C@H](O)CC(=NOC[C@@H](O)COCc4ccco4)[C@@H]3CC[C@H]2C(=O)N1Cc1ccc2c(c1)OCO2,-0.177
9,CCOC(=O)[C@H](CC(C)C)NC(=O)CCC1CC(OC(=O)NCc2ccc3c(c2)OCO3)CC2(CCCC(COC(=O)NCc3ccccc3)O2)O1 (some centres not stated),0.845
10,O=C1C2=CC[C@H]3C(=O)N(C4CCCCC4)C(=O)[C@H]3[C@H]2[C@H](O)[C@@H]2O[C@H]12,-1.63
11,C=CCOCC1CN2[C@@H](CC[C@@H](C)[C@@H]2c2ccc(Br)cc2)C(=O)O1 (some centres not stated),-0.405
12,CCOC(=O)[C@H](Cc1ccccc1)NC(=O)CCC1CC(OC(=O)NCc2ccc3c(c2)OCO3)CC2(CCCC(COC(=O)NCCOc3ccccc3)O2)O1 (some centres not stated),1.12
13,CCN1C(=O)[C@H]2[C@H]3[C@H](O)[C@H](O)CC(=NO[C@@H](C)c4cc(-c5c(C)cc(C)cc5C)no4)[C@@H]3CC[C@H]2C1=O,0.994
14,O=C(NN=C1C[C@@H](O)[C@@H](O)[C@@H]2[C@@H]3C(=O)N(c4ccc(F)cc4F)C(=O)[C@@H]3CC[C@H]12)OCc1ccccc1,0.827
15,CC#CCOCCC=C1c2ccccc2[C@@H](OC)[C@@H]1C,0.153
16,CC(CCC(=O)OC[C@H]1O[C@H](C#Cc2ccccc2)C=C[C@@H]1Oc1ccc(C)cc1)=NO[C@H](C)c1cn([C@@H]2COC[C@H]2O)nn1,-0.151
17,COC(=O)[C@@H]1CC[C@H](C)[C@@H](c2ccc(C)cc2)N1C(=O)c1ccc(C=NOC[C@H]2O[C@H](c3ccccc3)C=C[C@@H]2Oc2ccc(OC)cc2)cc1,0.107
18,CC(=O)OC[C@H]1O[C@@H](ON=C2[C@H]3CCn4c(=O)n(-c5ccccc5)c(=O)n4[C@H]3[C@H](O)[C@@H]3O[C@H]23)[C@H](OC(C)=O)[C@@H](OC(C)=O)[C@@H]1OC(C)=O,0.785
